From PubChem BioAssay
WRN helicase inh = qHTS for Inhibitors of WRN Helicase; Potency, µM (highest dose often 114 µM), without a hit: at the highest dose activity change, negative = inhibition, actives largely listed as inhibitors; Bifunctional 3'-5' exonuclease/ATP-dependent helicase WRN (Homo sapiens), Q14191; 360,000 tested, 0.46% active; WRN helicase unwinding, fluorescent forked duplex, kinetic; also: potency is read from the fitted curve at half-maximal effect; % is scaled to controls: 0 for no effect and ±100 for the full control effect; nearly all actives have a fitted effect of over 55% in size
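WRN at 20 nM final was preincubated with compound for 15 min at room temperature; reaction started with 100 nM forked duplex oligonucleotide carrying fluorophore and quencher plus 2 mM ATP (final). Unwinding followed kinetically by red fluorescence (ex 525/em 598 nm).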
Pol kappa inh = qHTS for Inhibitors of Polymerase Kappa. purified Pol kappa, fluorescent DNA synthesis assay, 10 min. Potency, µM (series often up to 107 µM), without a hit: at the top dose activity, negative = inhibition, actives largely listed as inhibitors. 400,000 tested, 0.53% active. DNA polymerase kappa (Homo sapiens), Q9UBT6; also: potency is read from the fitted curve at half-maximal effect; % is scaled to controls: 0 for no effect and ±100 for the full control effect
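50 nM final substrate added after 15 min RT preincubation of 10 nM Pol kappa with compound; fluorescence read at 0 and 10 min.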
Pol eta inh-1 = qHTS for Inhibitors of Polymerase Eta; DNA polymerase eta (Homo sapiens), Q9Y253; Potency, µM (doses to about 114 µM), inactives show at the highest dose activity change, negative = inhibition, actives largely listed as inhibitors; recombinant Pol eta, fluorescent DNA replication assay; 390,000 tested, 1.2% active; also: potency is read from the fitted curve at half-maximal effect; % is scaled to controls: 0 for no effect and ±100 for the full control effect
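Pol eta (10 nM) was preincubated with compounds for 15 min at room temperature, after which fluorescent replication substrate (50 nM final) was added to start the reaction. Fluorescence was read kinetically at 0 and 10 min.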
FEN1 inhibitor = qHTS Assay for the Inhibitors of Human Flap endonuclease 1 (FEN1); 390,000 tested, 0.35% active; Recombinant FEN1 flap cleavage, fluorescence, 15 min; P39748; Potency, µM (top dose mostly 114 µM), without a hit: top-dose activity change, negative = inhibition, hits mostly inhibitors; AID 588795, 2011; also: potency is read from the fitted curve at half-maximal effect; % is scaled to controls: 0 for no effect and ±100 for the full control effect; nearly all actives have a fitted effect of over 65% in size
Target sequence (P39748 whole entry, looked up): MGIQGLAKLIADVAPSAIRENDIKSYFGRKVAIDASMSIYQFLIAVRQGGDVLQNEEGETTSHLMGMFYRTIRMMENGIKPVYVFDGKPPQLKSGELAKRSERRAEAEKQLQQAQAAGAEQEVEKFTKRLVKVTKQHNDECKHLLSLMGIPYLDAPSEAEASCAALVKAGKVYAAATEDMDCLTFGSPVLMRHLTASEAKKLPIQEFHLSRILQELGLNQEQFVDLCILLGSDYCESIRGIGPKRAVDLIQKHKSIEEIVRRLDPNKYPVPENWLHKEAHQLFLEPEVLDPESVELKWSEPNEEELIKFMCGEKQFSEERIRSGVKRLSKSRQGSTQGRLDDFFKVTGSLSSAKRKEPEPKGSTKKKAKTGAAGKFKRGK
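Read-out was taken twice, immediately and after 15 min, following addition of 50 nM substrate to 10 nM FEN1 that had sat with test compound for 15 min at room temperature. Curves came from a four-parameter Hill model.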
Pol beta inh = qHTS Assay for Inhibitors of DNA Polymerase Beta | P06746 | Pol beta primer extension/strand displacement, fluorescence kinetic | Potency, µM (series often up to 114 µM), without a hit: at the top dose activity change, negative = inhibition, usual class: inhibitors | 340,000 tested, 1.3% active | AID 485314, 2010; also: potency is read from the fitted curve at half-maximal effect; % is scaled to controls: 0 for no effect and ±100 for the full control effect
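Homogeneous kinetic assay of primer extension and strand displacement by 10 nM Pol beta, preincubated 15 min at room temperature with compound before 50 nM substrate (final) was added. Read at 0 and 10 min; four-parameter Hill fit.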
Pol iota inh = qHTS for Inhibitors of Polymerase Iota; DNA polymerase iota (Homo sapiens), Q9UNA4; Pol iota fluorescent replication assay, 10 min; Potency, µM (titrated, usually from 115 µM), inactives show at the highest dose activity, negative = inhibition, usual class: inhibitors; 390,000 tested, 1% active; AID 588590, 2011; also: potency is read from the fitted curve at half-maximal effect
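Pol iota at 10 nM preincubated 15 min with compounds at room temperature; reaction started with fluorescent substrate, 50 nM final. Fluorescence read kinetically at 0 and 10 min; buffer-only wells as negative control.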
GALK confirm = Confirmation Assay for Inhibitors of Human Galactokinase (GALK) | Potency, µM (doses to about 115 µM), inactives show at the highest dose activity, negative = inhibition, usual class: inhibitors | shares compounds with Pol eta inh-1 | 150 tested, 70% active | purified GALK, Kinase-Glo ATP depletion luminescence
GALK redox cs = Confirmatory Assay for Inhibitors of Human Galactokinase (GALK): Phenol-HRP redox assay counterscreen. shares compounds with Pol eta inh-1. Phenol red-HRP H2O2 redox cycling, absorbance 600 nm. Potency, µM (series often up to 115 µM), for the others: at the top dose activity change, negative = H2O2 signal, usual class: inhibitors. 150 tested, 40% active. AID 2035, 2009
HEK293 tox = Secondary Assay for Inhibitors of Human Galactokinase (GALK): HEK-293 Cell Viability Assay; shares compounds with Pol eta inh-1; HEK-293 viability, ATP luminescence (CellTiter-Glo), 24/48 h; Potency, µM (highest dose often 46.1 µM), for inactives: top-dose activity change, negative = cytotoxicity, actives largely listed as inhibitors; 170 tested, 10% active; also: potency is read from the fitted curve at half-maximal effect; % is scaled to controls: 0 for no effect and ±100 for the full control effect
Pol eta inh-2 = qHTS for Inhibitors of Polymerase Eta: Confirmatory Assay for Cherry-picked Compounds; shares compounds with Pol eta inh-1; Pol eta primer extension, TAMRA/BHQ fluorescence, 10 min; Potency, µM, hits mostly inhibitors; 2,600 tested, 64% active; AID 720502, 2013; also: potency is read from the fitted curve at half-maximal effect
Active calls of the source: *; u = inconclusive; x = not tested or not shown; [ ] = dose if it differs, or a comment. This is a sample that favours compounds with a hit; in the whole collection about 2.4% have one here. Calls follow the shape of the dose curve; as a rule, active = well fitted curve in the direction sought with a large enough effect; inconclusive = small, poorly fitted or top-dose-only effect, or another doubt; inactive = no such curve, though single readings can be large; an effect the other way counts as inactive or inconclusive.

SMILES	WRN helicase inh	Pol kappa inh	Pol eta inh-1	FEN1 inhibitor	Pol beta inh	Pol iota inh	Pol eta inh-2	others
O=C(CCC1N=C2c3ccccc3N=C(SCC(=O)NCc3ccco3)N2C1=O)NCc1ccco1 (stereo not drawn)	u	u	u	-0.2%	31.6µM*	12.6µM*	u
CC[C@@H](C)CN1C(=O)N[C@@H](c2ccccc2)C(C(C)=O)=C1C	u	u	22.4µM*	-0.2%	x	14.1µM*	75.7*
O=C(Cc1ccc(Cl)cc1)Nc1ncc([N+](=O)[O-])s1	-18.2%	-13.9%	0.4%	4.2%	-0.8%	65.2%	x
CC(=O)C(=Cc1ccc(C(=O)O)cc1)C(C)=O	-2.8%	u	39.8µM*	8.4%	u	u	u
O=C(NCC(c1ccc2c(c1)OCO2)N1CCN(c2ccccc2F)CC1)c1ccccc1F (stereo not drawn)	x	-7.2%[60.1 µM]	-21.4%	3.4%	-9.2%	7.6%	x
N#CCSc1nnc(SCC#N)s1	u	u	20µM*	-6.1%	u	u	75.7*
COc1ccccc1C(=O)Nc1nc2ccc(S(C)(=O)=O)cc2s1	8.7%	-11.5%	-3.6%	10.9%	4.7%	-6.0%[58.9 µM]	x
O=C(CCC1CC(=O)Nc2ccccc21)NCc1ccc(F)cc1 (stereo not drawn)	6.0%	-11.2%	-15.6%	2.2%	-20.0%	10.0%[58.9 µM]	x
O=C(O)c1ccc(COCC(F)(F)C(F)F)o1	-12.5%[57.1 µM]	-24.1%	17.8µM*	-1.4%	28.2µM*	-16.1%	u
CC1CC2C3CCC4=CC(=O)C=C[C@@]4(C)[C@]3(F)C(O)C[C@]2(C)[C@]1(O)C(=O)COP(=O)(O)O (stereo partly drawn)	x	-4.7%[60.1 µM]	x	x	x	x	x
CC(C)NC(=O)N1CC[C@@]2(CCCN(S(=O)(=O)c3ccccc3)C2)C1	x	1.3%[60.1 µM]	x	x	x	x	x
O=c1c2cc3c(cc2n(Cc2ccc(F)cc2)c(=O)n1Cc1nc(-c2ccccc2)no1)OCO3	x	-2.7%	1.6%	19.4%	-1.1%	10.5%	x
COC(=O)c1ccc(CSc2nnnn2C)o1	6.0%	-4.1%	-6.4%	5.0%	-9.3%	32.8%	x
COc1cc(N(C(C)=O)c2ccc(O)c(C(=O)O)c2)c2ncccc2c1	-6.7%[11.6 µM]	x	50.1µM*	x	x	x	84.9*
CC1(OC(=O)CCc2ccccc2)C(=O)C=C2C=C3CCCN3C=C2C1=O (stereo not drawn)	-6.6%[11.6 µM]	u	44.7µM*	-10.4%	44.7µM*	12.6µM*	u
Cc1c(C(=O)NNC(=O)c2csc(N3CCOCC3)n2)oc2ccccc12	-3.7%	1.5%	u	-2.8%	x	u	x
